Compound activity as filed in PubChem.
Lassa entry inh = Lassa virus entry inhibition. Lassa virus pseudotype entry inhibition, cell reporter. Potency, µM (top dose mostly 37.9 µM), without a hit: top-dose activity change, negative = inhibition, most hits filed as inhibitors. actives 1.2% (n = 300,000); calls by dose curve; tested in HEK293 cells; also: potency is read from the fitted curve at half-maximal effect; nearly all actives have a fitted effect of over 50% in size
FMDV inh = foot and mouth disease virus antiviral activity; AID 1159524; actives 1.2% (n = 410,000); FMDV antiviral cell-based qHTS; Potency, µM (highest dose often 57.9 µM), for the others: top-dose activity change, negative = inhibition, actives largely listed as inhibitors; calls by dose curve; tested in HEK293T cells; also: read-out not given here; potency is read from the fitted curve at half-maximal effect; nearly all actives have a fitted effect of over 45% in size
HCMV antiviral = inhibitors of human cytomegalovirus; HFF cells, HCMV-luciferase reporter, 72 h; active compounds read low; activity change, negative = inhibition, % at 57.5 µM; actives 4.5% (n = 410,000); in the data active = activity change below about -60%; inconclusive = no clear call, values can overlap the other calls; inactive = above about -39%
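Cell-based, HFFs, 1000 cells/well, 16 h 37C; cpds in DMSO + HCMV-luc, MOI 1 PFU/cell; 72 h 37C; OneGlo luminescence after 5 min RT; norm. to buffer vs Salinomycin 10uM.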
Marburg entry inh = blocks Marburg virus binding to or entry into cells; Marburg virus pseudotyped entry inhibition, cell reporter; Potency, µM (doses to about 37.8 µM), without a hit: at the highest dose activity change, negative = inhibition, hits mostly inhibitors; actives 1.8% (n = 300,000); AID 540276; calls by dose curve; tested in HEK293 cells; also: potency is read from the fitted curve at half-maximal effect
Vaccinia mCherry = vaccinia inhibition (mCherry reporter) | Vaccinia virus mCherry reporter infection, fluorescence | Potency, µM (titrated, usually from 36.5 µM), without a hit: top-dose activity change, negative = inhibition, hits mostly inhibitors | actives 0.63% (n = 310,000); calls by dose curve; tested in A549 cells; also: potency is read from the fitted curve at half-maximal effect; nearly all actives have a fitted effect of over 35% in size
VACV Venus inh = vaccinia inhibition (Venus reporter); Vaccinia virus Venus reporter expression, fluorescence; Potency, µM (top dose mostly 36.5 µM), inactives show top-dose activity change, negative = inhibition, most hits filed as inhibitors; actives 0.46% (n = 330,000); calls by dose curve; tested in A549 cells; also: potency is read from the fitted curve at half-maximal effect; nearly all actives have a fitted effect of over 30% in size
* hit, by the source's call; i = inactive; ? = inconclusive; · = no result shown; [ ] = remark or other dose. Sampled rows, rich in hits. Any-hit rate of the full collection: about 6.5%. % is scaled to controls: 0 for no effect and ±100 for the full control effect.

SMILES	Lassa entry inh	FMDV inh	HCMV antiviral	Marburg entry inh	Vaccinia mCherry	VACV Venus inh
CC(=O)N1CCN(C(=O)c2[nH]c(C(F)(F)F)nc2-c2ccccc2)CC1	·	-21.3%	21.8	·	2.7%	0.8%
CCOc1ccccc1-c1nc(CN2CCN(C(=O)c3ccco3)CC2)c(C)o1	·	-8.7%	-7.1	·	·	·
O=C(O)c1ccc(N/N=C/c2cc(Br)cs2)cc1	?	-72.4%	-32.7	5.01µM*	3.1%	7.9%
Cc1cc(C)cc(NC(=O)c2oc3ccc4c(c3c2C)C(=O)CC(C)(C)O4)c1	6.8%[46.1 µM]	-2.6%	-105.3*	·	-8.1%	-4.1%
Cc1ccc(C)c(C(=O)Cn2ncc(Cl)c(Cl)c2=O)c1	?	31.6µM*	-96.8*	10µM*	-21.4%	?
COc1ccc(NS(=O)(=O)c2cc(NC(=O)c3ccc(C)o3)ccc2N2CCCCC2)cc1	?	67.1%	-89.9*	?	-8.1%	-26.9%
COCCn1c(C)c(C)c2c(NCCc3ccccc3)ncnc21	·	?	-98.7*	·	·	·
CN(C)c1ccc(C=C2C(=O)c3ccccc3C2=O)cc1	·	·	·	·	34.4%	-4.2%
CC1CC2C(C(O)C[C@]3(C)C2CC[C@]3(O)C(=O)CO)[C@]2(C)C=CC(=O)C=C12 (some centres not stated)	·	-7.6%	·	·	-15.9%	-7.5%
Cc1ccccc1CN(C)CCS(=O)(=O)c1cc(Cl)ccc1Cl	14.1%[46.1 µM]	-16.1%	-29.4	-24.8%[46.1 µM]	5.01µM*	?
O=C(Nc1ccc(Cl)cc1)c1nc[nH]c1C(=O)NCc1ccccc1	·	-27.1%	-73.6*	·	?	?
Cc1ccc(NC2=CC(=O)C(=O)c3ccccc32)c(C)c1	·	?	-96.3*	·	·	·
CC(C)CCCCCCNC(=S)Nc1ccc(S(=O)(=O)N2CCOCC2)cc1	?	-26.5%	-84.9*	?	?	?
COc1ccc(-c2nc3ccc(Br)cn3c2Cc2ccccc2)cc1OC	·	-3.2%	-65.1*	·	i	-13.8%
Cc1ccc(C(=O)CSc2nc(C)cc(C)c2C(=O)Nc2cccc(C)c2)cc1	29.8%[46.1 µM]	-12.1%	13.8	-8.1%[46.1 µM]	-10.2%	-13.9%
CC1(C)CC(C(CC(=O)O)c2ccccc2)CCO1 (configuration not stated)	1.1%	·	-17.2	-14.5%	-8.9%	8.9%
CCCN(C(=O)CSCC(=O)Nc1cccc(C)c1)c1c(N)n(Cc2ccccc2)c(=O)[nH]c1=O	12.5%	-19.3%	-8.4	-16.1%	i	-6.8%
c1ccc2c(c1)cnc1ccccc12	3.8%	22.9%	-3.1	22.1%	i	-14.7%
O=C(NCCCN1CCCC1)c1ccc(CSCc2cccc(Cl)c2)o1	-3.8%	-13.5%	8.1	?	·	·
Cc1c(C(=O)N(C)C2CCOC2)cnn1-c1ncc2c(n1)-c1ccccc1CCC2 (configuration not stated)	·	46.1%	·	·	-8.1%	6.8%
Cc1ccc2c(c1)C1CN(C)CCC1N2C(=O)CCCN1C(=O)c2cccc3cccc(c23)C1=O (configuration not stated)	6.9%	-3.4%	-32.7	7.94µM*	26.8%	-3.8%
Clc1ccc(Nc2ncnc3c2cnn3-c2ccccc2)cc1	·	3.0%	-19.8	·	-3.5%	?
CC(NC(=O)CN(c1ccc(Cl)cc1Cl)S(=O)(=O)c1ccccc1)c1ccccc1 (configuration not stated)	?	0.6%	-17.1	-8.0%[46.1 µM]	?	-25.7%
CCN(CCCNC(=O)CSc1cc(=O)n(CC)c2ccccc12)c1cccc(C)c1	-30.0%[46.1 µM]	?	17.2	?	-15.5%	-12.2%
Clc1ccccc1-c1nnc2sc(-c3ccncc3)nn12	·	-3.3%	-15.7	·	-8.9%	-9.1%
SMILES	Lassa entry inh	FMDV inh	HCMV antiviral	Marburg entry inh	Vaccinia mCherry	VACV Venus inh
COCC(=O)N1CC(=O)N2[C@@H](CO)[C@H](c3ccc(Br)cc3)[C@@H]2C1	·	·	2.9	·	·	·
CCS(=O)(=O)CCSc1nc(C)cc(C)c1C#N	?	·	-27.4	-28.3%	-13.0%	-11.4%
CN1CCN(c2ccc3sc(-n4ccc5ccccc54)nc3c2)CC1	·	?	-103.7*	·	-14.0%	-15.9%
COc1ccc(S(=O)(=O)N2CCC[C@H]2C(=O)N2CCC[C@H]2C(=O)N[C@H](C)c2ccccc2)cc1C	·	-23.4%	1.8	·	i	4.7%
CON(c1nc(Cl)nc(N(C)C)n1)S(=O)(=O)c1ccccc1Cl	12.6µM*	?	49.9	-1.0%	·	?
COc1ccc(-c2[nH]ncc2[C@@H]2C[C@H]3CN(Cc4ccccc4C)C(=O)[C@]34CCCN24)cc1	·	13.6%	-71.2*	·	·	·
COc1ccc(CC(=O)Nc2cccc(/C(C)=N/NC(=O)c3cccc([N+](=O)[O-])c3)c2)cc1	11.2µM*	-24.2%	-27.5	?	-3.9%	-15.8%
C=CCOc1cccc(C(=O)/C=C2/C(=O)Nc3ccccc32)c1	·	28.2µM*	-5.6	·	·	·
O=C(COc1ccc(Cl)cc1)Nc1ncc([N+](=O)[O-])s1	?	-45.5%	-61.2*	?	11.2µM*	10µM*
C[C@@H]1C=C[C@](Cc2ccccc2)(C(=O)NCCc2c[nH]c3ccccc23)N1C(=O)c1ccccc1	8.2µM*	5.9%	?	?	?	-13.2%
Cc1ccccc1C(=O)NC1(C(F)(F)F)N=C(c2ccccc2)N(C2CCCCC2)C1=O (configuration not stated)	0.9%[46.1 µM]	?	-102.4*	?	-6.4%	-2.2%
N/C(=N\OC(=O)COc1ccc(Br)cc1Cl)c1ccccn1	2µM*	-36.5%	21.6	?	4.9%	-18.3%
CCOc1c(Br)cc(CNc2ccc3c(c2)OCCO3)cc1OC	-7.0%	25.1µM*	-81.6*	?	?	?
CCCCSc1nnc2n(-c3cccc(C)c3)c(=O)c3c4c(sc3n12)CCCC4	19.9%[46.1 µM]	-10.1%	-37.5	-6.6%[46.1 µM]	4.4%	-16.2%
O=C(NCc1ccccc1)C1Cc2c(-c3ccc4c(c3)OCO4)ccnc2O1 (configuration not stated)	·	-0.7%	-66.8*	·	-8.3%	?
Cc1cc(C(=O)NCc2nc(-c3cccc(NC(=O)c4ccccc4)c3)oc2C)nc(C)n1	·	?	·	·	-11.8%	-5.2%
COc1ccc(-c2noc(-c3ccc(N4CCN(c5ccccc5OC)CC4)c([N+](=O)[O-])c3)n2)cc1	14.5%[46.1 µM]	-5.7%	2.3	-19.2%[46.1 µM]	1.2%	10.9%
CCCN(CCC)C(=O)Cn1ccc(=N)c2c1CCCC2	·	·	·	-2.8%	·	·
COc1ccc(CN2CCN(Cc3cc(=O)oc4cc(C)ccc34)CC2)c(OC)c1OC	-21.6%[46.1 µM]	-2.2%	-5.2	14.1µM*	-13.1%	-7.3%
O=C(NCc1cccs1)c1ccc2c(c1)N(Cc1ccccc1Cl)C(=O)c1ccccc1S2	-12.1%[46.1 µM]	-6.6%	-3.0	·	-33.7%	-29.8%
O=C(CSc1nnc(NC(=O)C2CCC2)s1)Nc1ccc(N2CCOCC2)cc1	-8.2%	-11.9%	-107.7*	-15.3%	·	·
